Reference: PubChem BioAssay AID1981 (Southern Research Specialized Biocontainment Screening …, 2009)
In all, about 2,200 compounds went through this assay and about 480 (22%) were called active. Only a sample is shown. Potency and affinity values are given separately. Values without a mark were called inactive. The rule behind the calls is not given here.

Experiment: S. Typhimurium GFP fluorescence dose response in modified counterscreen for PhoP regulon inhibitor project (AID 1981);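 note: 0% = induced DMSO wells and 100% = uninduced wells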
Details: 4 h; series mostly up to 150 µM; inhibition: at the top concentration

| Structure (SMILES) | inhibition [%] |
| --- | --- |
| CC1CC(C)CN(CCCNC(=O)C2CCC(=O)N2C2CCCC2)C1 (stereo unspecified) | -16.3 |
| CCc1ccc(NC(=O)c2noc3c2CCc2ccccc2-3)cc1 | -5.12 |
| CCSc1nnc(NC(=O)Cc2cccc(OC)c2)s1 | -15.9 |
| Nn1c(COc2cccc(Br)c2)nnc1SCC(=O)N1CCc2ccccc2C1 | -19.6 |
| CCCc1cc(=O)oc2cc(OCC(=O)N3CCc4ccccc43)ccc12 | -17.5 |
| O=[N+]([O-])c1cccc(CN(CCO)Cc2ccccc2)c1 | 2.79 |
| COCCNC(=O)c1ccccc1NS(=O)(=O)c1ccc(Br)s1 | -10.8 |
| CCOc1ccc(OCc2ccc(C(=O)N3CCc4ccccc4C3)o2)cc1 | 2.33 |
| O=C(OCc1nnc(-c2ccccc2)o1)c1ccc(S(=O)(=O)NCc2ccco2)cc1 | -7.31 |
| COc1ccc(Cl)cc1NC(=O)C(C)OC(=O)c1ccc(NS(=O)(=O)c2ccc3[nH]c(=O)[nH]c3c2)cc1 (stereo unspecified) | 33.5 |
| c1ccc2c(c1)CCN(c1ncnc3c1[nH]c1ccccc13)C2 | 5.41 |
| O=C(C(=O)N1CCc2ccccc2C1)N1CCc2ccccc2C1 | -2.68 |
| CC(C)(C)c1ccc(C(=O)NC(=S)NCc2cccnc2)cc1 | -9.06 |
| CCn1c2ccccc2c2cc(NC(=O)C(C)Oc3ccccc3)ccc21 (stereo unspecified) | -7.23 |
| O=C(NCc1cn2ccsc2n1)Nc1ccc(Cl)cc1 | 2.35 |
| O=Cc1cn(Cc2ccccc2[N+](=O)[O-])c2ccccc12 | -16.4 |
| COCCNC(=O)c1ccc(C(=O)NCCOC)s1 | -3.43 |
| C/C(=C\c1ccco1)C1Nc2cccc3cccc(c23)N1 | 26.3 |
| Cc1ccc(C(=O)NCC(=O)NCC(=O)OCC(=O)c2ccc([N+](=O)[O-])cc2)cc1 | 5.29 |
| CCCCn1c(-c2ccccc2)nc2c(=O)n(C)c(=O)[nH]c21 | 0.02 |
| O=C(Cn1nc(Cl)nc1Cl)c1ccc2c(c1)OCCO2 | -23.9 |
| Cc1ccc2c(c1)C1CN(C)CCC1N2C(=O)COc1ccc(S(=O)(=O)N2CCOCC2)cc1 (stereo unspecified) | -9.64 |
| N#Cc1ccc(CSc2nnc(-c3ccncc3)n2CCc2ccccc2)cc1 | -2.17 |

| Structure (SMILES) | inhibition [%] |
| --- | --- |
| O=C(Nc1ccsc1C(=O)NC1CCCCC1)c1ccccc1 | -6.29 |
| O=C(Nc1ccccn1)NC1CCCCC1 | -21.8 |
| COc1ccc(-c2ccc(-c3noc(-c4cccs4)n3)c(OC)n2)cc1 | 11.8 |
| CCn1cc(C(C)(C)C)c(C#N)c1NC(C)=O | 15.8 |
| Cc1[nH]n(-c2ccccc2)c(=O)c1-c1ccc(Cl)cc1 | 11.1 |
| Cc1c(C(c2cccc([N+](=O)[O-])c2O)c2c(C)n(C)n(-c3ccccc3)c2=O)c(=O)n(-c2ccccc2)n1C | 1.78 |
| O=C(CCNS(=O)(=O)c1cccc2nsnc12)NCc1cccs1 | 8.47 |
| CCOC(=O)C1=C(C)NC(SCc2cc(=O)[nH][nH]2)=C(C#N)C1c1cccs1 (stereo unspecified) | -1.12 |
| COc1ccc(N2C(=O)C3CCCN3C2c2cccc(C)c2)cc1Cl (stereo unspecified) | -1.71 |
| COc1nccnc1NS(=O)(=O)c1ccc(NC(=S)NC(=O)c2cccnc2)cc1 | -4.58 |
| COc1cc(OC)c(C(=O)Nc2ccc(S(=O)(=O)Nc3ncccn3)cc2)cc1OC | -1.93 |
| Cc1ccn2cc(CSc3ccccc3N)nc2c1 | -21.6 |
| Cc1cccc2cc(C#N)c(N3CCN(C)CC3)nc12 | -17.3 |
| CCOC(=O)N1CCN(C(=O)C(NC(=O)c2ccc(CC)cc2)C(C)C)CC1 (stereo unspecified) | -18.7 |
| COc1c(Cl)cnn(-c2ccc(C)cc2)c1=O | 5.85 |
| O=C(CSCc1ccccc1)N/N=C/c1ccccc1OCc1ccccc1 | -1.35 |
| O=C(CN1CC(c2ccccc2)CC1=O)N/N=C/c1cc(Br)ccc1O (stereo unspecified) | 37.5 |
| CC(C)(C)c1ccc(C2CC2C(=O)N/N=C\c2cc3ccccc3nc2Cl)cc1 (stereo unspecified) | -2.95 |
| CC(C)c1ccc(C2NC(=O)NC3=C2CCc2ccccc23)cc1 (stereo unspecified) | -9.82 |
| O=C(NC1CCCCC1)C(c1ccncc1)N(CC1CCCO1)C(=O)C(F)(F)F (stereo unspecified) | -3.18 |
| COc1ccc(Nc2nc(NCc3ccco3)nc(N/N=C/c3ccccc3Cl)n2)cc1 | -2.36 |
| CCOc1ccc(NC(=O)c2ccc(NC(=O)COC(=O)Cc3ccccc3)cc2)cc1 | 7.61 |
| Cc1ccc(NC(=S)NC(NC(=O)c2ccco2)C(Cl)(Cl)Cl)cc1 (stereo unspecified) | 0.18 |

| Structure (SMILES) | inhibition [%] |
| --- | --- |
| O=C(c1ccccc1)c1c2c(cc3sc4ccccc4[n+]13)-c1cccc3cccc-2c13 | 18 |
| CN1C(=O)CC(P(=O)(c2ccccc2)c2ccccc2)N(C)C1=O (stereo unspecified) | -0.81 |
| COc1ccc(N2C(=O)CC(Sc3nc(C)c4c(n3)CCCC4)C2=O)cc1 (stereo unspecified) | -5.07 |
| COC(=O)c1cc(C#N)c(Oc2ccc(F)cc2)nc1C | -11.3 |
| Nc1nc2ccccc2n1/N=C/c1ccc(-c2ccccc2)o1 | 5.57 |
| CN(C)CCCN(C(=O)CCc1ccccc1)c1nc2ccc(Cl)cc2s1 | -0.98 |
| c1ccc(C2(CNc3ccccn3)CCCC2)cc1 | -0.33 |
| Cc1ccc(-n2ncc3c(N4CCN(c5ccccc5)CC4)ncnc32)c(C)c1 | 0.31 |
| O=C(CC1SC(=NCc2ccccc2)NC1=O)Nc1ccccc1 (stereo unspecified) | -21.5 |
| Cc1nn(C)c(C)c1S(=O)(=O)N1CCC(C(=O)NC2CCCCC2)CC1 | -14.5 |
| COc1cc(NC(=O)CSc2nnnn2Cc2ccc3c(c2)OCO3)cc(OC)c1 | 7.32 |
| Cc1ccc(N)cc1-n1c(C)ccc1C | -4.71 |
| CC(C)(C)c1ccc(C(=O)Nc2ccc(C=C(C#N)C#N)cc2)cc1 | -4.47 |
| COCCSc1ccccc1C(=O)NCC1CCCO1 (stereo unspecified) | 0.94 |
| Cn1c(NCc2cc(Br)ccc2O)nc2ccccc21 | -8.36 |
| O=S(=O)(Nc1ccc2c(c1)nc1n2CCN(Cc2ccccc2)C1)c1ccc(Cl)cc1 | 4.42 |
| C=CCn1c(SCc2c(C(=O)OC)sc(N)c2C(=O)OC)nnc1-c1ccc(Cl)cc1 | 3.35 |
| CCC(CC)C(=O)NCCc1ccc(OC)cc1 | -19.9 |
| O=C(Cn1cnc2ccccc2c1=O)NCc1ccco1 | -7.91 |
| CC(=O)NCCOc1c(C)cc(S(N)(=O)=O)cc1C | -20.7 |
| C=CCOc1ccc(CNc2nn[nH]n2)cc1 | -9.95 |
| COC(=O)Cc1c(C)nc2nc(NCc3ccc(Cl)cc3)[nH]n2c1=O | -1.93 |
| CN(C)C(=O)On1c(-c2ccccc2)nc2ccc(Cl)cc21 | -2.41 |

| Structure (SMILES) | inhibition [%] |
| --- | --- |
| CC(C)N(Cc1nc(-c2ccccc2)no1)C(=O)CN(C)S(=O)(=O)c1ccccc1 | -24.6 |
| Cc1ccc(Nc2cc(C)nc3nc(C)nn23)cc1 | -1.42 |
| COc1ccc(Nc2nnc(SCc3cn4c(C)cccc4n3)s2)cc1 | 14.2 |
| CCOC(=O)N1CCN(S(=O)(=O)c2ccc(C(=O)NNc3nc4cc(C)cc(C)c4s3)cc2)CC1 | 37.6 |
| Cc1ccc(Nc2nc(Cl)nc(N(C)C#N)n2)cc1 | -6.75 |
| Cc1ncc(C23CC4CC(CC(C4)C2)C3)[nH]1 | 1.02 |
| CCN(CC)c1nc2n(c(=O)n1)CCO2 | -7.1 |
| COc1ccc2c(c1)cc1n2CCN2CCCN=C12 | -2.25 |
| C=CCSC1=Nc2sccc2C2=NC(=O)CN12 | 4.53 |
| COc1ccc(NC(=O)CSc2nccn2-c2ccccc2)cc1 | -10.3 |
| O=C(/C=C/c1ccc2c(c1)OCO2)N1CCN(c2ccccc2F)CC1 | -4.1 |
| OC(COCc1cccs1)CN1CCN(c2ccccn2)CC1 (stereo unspecified) | -9.12 |
| N#Cc1c(-c2ccco2)cc(-c2ccc(F)cc2)nc1N | 3.02 |
| CN1CCN(S(=O)(=O)c2ccc(N)cc2)CC1 | -0.53 |
| CC(C)(C)c1ccc(-c2n[nH]c(=S)n2/N=C/c2ccncc2)cc1 | -4.8 |
| CC(Cl)C(=O)NNc1cccc(Cl)n1 (stereo unspecified) | 1.81 |
| Cc1nc(N2CCN(Cc3ccc4c(c3)OCO4)CC2)nc2c1C(=O)CC(c1ccco1)C2 (stereo unspecified) | -18.7 |
| O=C(NCc1ccccn1)c1cn(-c2ccccc2)nc1-c1ccc(Cl)cc1 | -4.89 |
| O=C(OCc1ccccc1)c1cn(-c2ccccc2)nc1-c1ccncc1 | -0.69 |
| O=C(COC(=O)c1cn(-c2ccccc2)nc1-c1ccccc1)c1cccc([N+](=O)[O-])c1 | -14.3 |
| CCc1ccc(C(c2c(C)nn(-c3ccccc3)c2N)c2c(C)nn(-c3ccccc3)c2N)cc1 | 11.2 |
| O=C(c1ccc(F)cc1)C(CN1CCOCC1)c1ccccc1 (stereo unspecified) | 21.6 |
| O=C(NCc1ccccn1)Nc1cccc(Cl)c1 | -8.94 |

| Structure (SMILES) | inhibition [%] |
| --- | --- |
| COCCNCCOc1ccccc1-c1ccccc1 | -1.68 |
| COc1cc(OC)c(NC(=O)Nc2ccc(OC)c(OC)c2)cc1Cl | -16.1 |
| Cc1ccc2cc(CN(CCO)Cc3nnnn3Cc3ccc(F)cc3)c(=O)[nH]c2c1 | 0.75 |
| CCOC(=O)C(NS(=O)(=O)c1ccccc1)(C(F)(F)F)P(=O)(OCC(C)C)OCC(C)C (stereo unspecified) | -13.7 |
| Cc1cc2cc(CNS(=O)(=O)c3ccc4ccccc4c3)ccc2n1C | 37.5 |
| O=C(c1ccccc1)c1coc2ccc(O)c(Cl)c12 | -10.4 |
| C#CCOc1ccc(Cl)cc1/C=N/O | 16.2 |
| CC(C)CNC(=O)c1ccc(COc2ccc(Cl)cc2Cl)o1 | -5.81 |
| Cc1ccc(SC(c2ccc(C)cc2)C(Cn2cncn2)C(=O)c2ccccc2)cc1 (stereo unspecified) | 3.76 |
| Cc1cccc(NC(=S)NC(NC(=O)c2ccco2)C(Cl)(Cl)Cl)c1 (stereo unspecified) | -18.9 |
| CCOC(=O)C1=C(C)N=c2s/c(=C\c3ccncc3)c(=O)n2C1c1ccc2c(c1)OCO2 (stereo unspecified) | 21.9 |
| CCOc1ccc(S(=O)(=O)NNC(=S)Nc2ccc(Br)cc2)cc1 | 11.2 |
| CCOC(=O)c1c(NC(=O)COc2ncnc3ccccc23)sc(C)c1CC | 1.74 |
| O=C1C(Nc2ccccc2)=C/C(=N/S(=O)(=O)c2cccs2)c2ccccc21 | 21.6 |
| Cc1cc(C)c2cc(CN(Cc3cccnc3)C(=O)c3ccc(F)cc3)c(Cl)nc2c1 | 4.89 |
| COc1ccc(C(C)=O)c2c(O)cccc12 | 2.41 |
| CCN(CC)CCNC(=O)c1cn(CC)c2cc(N3CCN(C(=O)c4ccco4)CC3)c(F)cc2c1=O | 29.5 |
| CN(C)CCNC(=O)c1ccc(COCC(F)(F)F)cc1 | 5.66 |
| COc1ccc(S(=O)(=O)N2CCN(C(=O)c3c(C)nn(-c4ccccc4)c3Cl)CC2)cc1 | -6.66 |
